Experimental data reported in PubChem BioAssay (NCATS).
Results filed as inconclusive are left out. A call without a number means that no potency is given here. The source made the active and inactive calls. Calls follow the shape of the dose curve; as a rule, active = well fitted inhibition curve with a large enough effect; inconclusive = small, poorly fitted or top-dose-only effect; inactive = flat fitted curve, though single readings scatter.

What was measured:
Test in all cases: qHTS profiling for inhibitors of Plasmodium falciparum proliferation (AID 504749); also: nearly all actives have a fitted effect of over 60% in size
Settings in all cases: P. falciparum in erythrocytes, SYBR Green DNA, 72 h; series mostly up to 28.7 µM
DFO2036 = test system: DFO2036
Outline: (§1)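 P. falciparum-infected erythrocytes (0.3% parasitemia, 2.5% hematocrit final) were exposed to compounds for 72 h at 37 C in 5% CO2, then lysed with SYBR Green buffer overnight at room temperature; parasite DNA fluorescence was normalized to artemisinin and DMSO controls.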

DIV17 = test system: DIV17
Outline: as §1

DIV30 = test system: DIV30
Outline: as §1

ECU = test system: ECU
Outline: as §1

FAB9 = test system: FAB9
Outline: as §1

GB4 = test system: GB4
Outline: as §1

HB3 = test system: HB3
Outline: as §1

ICS = test system: ICS
Outline: as §1

P93_24 = test system: P93_24
Outline: as §1

P94_40 = test system: P94_40
Outline: as §1

PAD = test system: PAD
Outline: as §1

PC15 = test system: PC15
Outline: as §1

PC49 = test system: PC49
Outline: as §1

SC27B = test system: SC27B
Outline: as §1

CP335 = test system: CP335
Outline: as §1

Dd2 = test system: Dd2
Outline: as §1

JCK = test system: JCK
Outline: as §1

N140 = test system: N140
Outline: as §1

PC26 = test system: PC26
Outline: as §1

DIV14 = test system: DIV14
Outline: as §1
Potency is read from the fitted curve at half-maximal effect.

Row | SMILES | Potency (DFO2036) | Potency (DIV17) | Potency (DIV30) | Potency (ECU) | Potency (FAB9) | Potency (GB4) | Potency (HB3) | Potency (ICS) | Potency (P93_24) | Potency (P94_40) | Potency (PAD) | Potency (PC15) | Potency (PC49) | Potency (SC27B) | Potency (CP335) | Potency (Dd2) | Potency (JCK) | Potency (N140) | Potency (PC26) | Potency (DIV14)
1 | CC(C)(N)Cc1ccc(Cl)cc1 | inactive | inactive | inactive | inactive | inactive | 8.49 µM (active) | inactive | inactive | inactive | inactive | inactive | inactive | inactive | inactive | – | – | – | – | – | –
2 | C[C@]12C/C(=C/O)C(=O)C[C@@H]1CC[C@@H]1[C@@H]2CC[C@@]2(C)[C@H]1CC[C@]2(C)O | inactive | – | inactive | inactive | inactive | inactive | inactive | – | inactive | inactive | – | inactive | inactive | inactive | inactive | inactive | inactive | inactive | inactive | –
3 | N#CC(C#N)=Cc1ccc(O)c(O)c1 | inactive | – | inactive | inactive | inactive | – | inactive | inactive | inactive | inactive | inactive | inactive | inactive | inactive | – | inactive | inactive | inactive | inactive | inactive
4 | COc1ccc(C(=O)c2c(C)n(CCN3CCOCC3)c3ccccc23)cc1 | inactive | – | inactive | inactive | inactive | – | inactive | – | inactive | – | inactive | inactive | inactive | inactive | inactive | inactive | inactive | inactive | – | –
5 | CCN(C(C)=O)c1cccc(-c2ccnc3c(C#N)cnn23)c1 | inactive | inactive | inactive | inactive | inactive | inactive | inactive | inactive | inactive | inactive | inactive | inactive | inactive | inactive | inactive | inactive | inactive | inactive | inactive | –
6 | CCN(CC)CCN1C(=O)CN=C(c2ccccc2F)c2cc(Cl)ccc21 | inactive | inactive | inactive | inactive | inactive | – | inactive | – | – | – | inactive | inactive | inactive | inactive | – | – | inactive | inactive | inactive | –
7 | N[C@@H](Cc1ccc(N(CCCl)CCCl)cc1)C(=O)O | – | 15.1 µM (active) | inactive | – | inactive | 15.1 µM (active) | – | – | – | – | – | – | inactive | – | – | 12.6 µM (active) | inactive | – | inactive | 10.7 µM (active)
8 | NCC1(CC(=O)O)CCCCC1 | inactive | inactive | inactive | inactive | inactive | inactive | inactive | inactive | inactive | inactive | inactive | inactive | inactive | inactive | – | inactive | inactive | inactive | inactive | inactive
9 | C=C1CC[C@@]2(O)[C@H]3Cc4ccc(O)c5c4[C@@]2(CCN3CC2CC2)[C@H]1O5 | inactive | inactive | inactive | inactive | inactive | – | inactive | inactive | inactive | inactive | inactive | inactive | inactive | inactive | inactive | – | inactive | inactive | inactive | –
10 | CC(C)NCC(O)c1ccccc1Cl (configuration not stated) | – | 6.75 µM (active) | – | 7.94 µM (active) | inactive | 8.49 µM (active) | – | 4.47 µM (active) | 12.6 µM (active) | 3.98 µM (active) | 7.94 µM (active) | 11.2 µM (active) | – | 10 µM (active) | – | 11.2 µM (active) | – | 7.08 µM (active) | – | 6.75 µM (active)
11 | Cc1ccc(-c2nc3ccc(C)cn3c2CC(=O)N(C)C)cc1 | – | inactive | inactive | inactive | inactive | inactive | inactive | inactive | – | inactive | inactive | inactive | inactive | inactive | inactive | inactive | inactive | inactive | – | inactive
12 | COc1ccc(C(CN(C)C)C2(O)CCCCC2)cc1 (configuration not stated) | inactive | – | inactive | inactive | inactive | – | inactive | inactive | inactive | inactive | inactive | inactive | inactive | inactive | – | – | inactive | – | – | inactive
